From PubChem BioAssay AID1159580 (chemical genetic matrix, 2015)
Values joined by “and” are separate entries in the source; they are usually repeats but may differ in a detail not shown here. Equal entries are not always repeated. The campaign covered roughly 5,500 compounds. About 2,000 (36%) were called active. About 18% were inconclusive and are not listed. Rule as the data show it: active = normalized growth mostly below about 0.91 (no sharp cut-off); inconclusive = no clear call, values can overlap the other calls; inactive = mostly above about 0.92. Some of the results follow.

Assay: chemical genetic growth profiling, strain panel (AID 1159580);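 also: tested at 20 µM; growth read once vehicle control cultures reached saturation at 30 °C; 1 = growth at the plate median or of vehicle wells; lower values mean less growth of the strain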
Settings: S. cerevisiae deletion strains, growth OD

Measured: normalized growth

CC(=O)OCC(CCn1cnc2cnc(N)nc21)COC(C)=O
inactive: locus YAL013W, strain DEP1, stronger effect = lower value 0.988 | locus YAL021C, strain ccr4, stronger effect = lower value 1.01 | locus YAL026C, strain drs2, stronger effect = lower value 1 | locus YAL030W, strain snc1, stronger effect = lower value 0.982 | locus YBL061C, strain skt5, stronger effect = lower value 0.989 | locus YBR009C, strain hhf1, stronger effect = lower value 1 | locus YBR021W, strain FUR4, stronger effect = lower value 1.01 | locus YBR023C, strain chs3, stronger effect = lower value 0.998 | locus YBR171W, strain sec66, stronger effect = lower value 0.982 | locus YBR229C, strain ROT2, stronger effect = lower value 0.989 | locus YBR231C, strain swc5, stronger effect = lower value 0.971 | locus YBR279W, strain paf1, stronger effect = lower value 0.986 | locus YCL011C, strain gbp2, stronger effect = lower value 0.994 | locus YCL016C, strain dcc1, stronger effect = lower value 0.998 | locus YCL029C, strain bik1, stronger effect = lower value 0.965 | locus YCL061C, strain MRC1, stronger effect = lower value 0.991 | locus YCL069W, strain vba3, stronger effect = lower value 0.988 | locus YCR088W, strain abp1, stronger effect = lower value 0.988 | locus YDL005C, strain med2, stronger effect = lower value 0.991 | locus YDL035C, strain GPR1, stronger effect = lower value 0.994 | locus YDL040C, strain nat1, stronger effect = lower value 0.993 | locus YDL074C, strain BRE1, stronger effect = lower value 1.01 | locus YDL101C, strain DUN1, stronger effect = lower value 0.985 | locus YDL134C, strain PPH21, stronger effect = lower value 0.997 | locus YDL185W, strain tfp1, stronger effect = lower value 0.967 | locus YDL192W, strain arf1, stronger effect = lower value 0.971 | locus YDR001C, strain nth1, stronger effect = lower value 0.988 | locus YDR069C, strain doa4, stronger effect = lower value 0.972 | locus YDR101C, strain arx1, stronger effect = lower value 0.983 | locus YDR137W, strain rgp1, stronger effect = lower value 1.01 | locus YDR150W, strain NUM1, stronger effect = lower value 0.993 | locus YDR159W, strain sac3, stronger effect = lower value 1.01 | locus YDR162C, strain NBP2, stronger effect = lower value 0.996 | locus YDR195W, strain ref2 0.941 | locus YDR297W, strain sur2, stronger effect = lower value 0.987 | locus YDR318W, strain mcm21, stronger effect = lower value 0.979 | locus YDR334W, strain swr1, stronger effect = lower value 1 | locus YDR335W, strain msn5, stronger effect = lower value 0.99 | locus YDR388W, stronger effect = lower value 0.969 | locus YDR392W, strain spt3, stronger effect = lower value 0.995 | locus YDR502C, strain sam2, stronger effect = lower value 0.993 | locus YEL003W, strain gim4, stronger effect = lower value 0.984 | locus YEL037C, strain rad23, stronger effect = lower value 1 | locus YEL061C, strain CIN8 (second series), stronger effect = lower value 0.988 | locus YEL061C, strain CIN8, stronger effect = lower value 0.992 | locus YER015W, strain faa2, stronger effect = lower value 1 | locus YER016W, strain bim1, stronger effect = lower value 0.987 | locus YER110C, stronger effect = lower value 0.974 | locus YER111C, strain swi4, stronger effect = lower value 0.972 | locus YER155C, strain BEM2 (second series), stronger effect = lower value 0.959 | locus YER155C, strain BEM2, stronger effect = lower value 0.993 | locus YER167W, strain BCK2, stronger effect = lower value 0.989 | locus YFR010W, strain ubp6, stronger effect = lower value 0.98 | locus YGL078C, strain dbp3, stronger effect = lower value 0.967 | locus YGL086W, strain mad1, stronger effect = lower value 0.984 | locus YGL167C, strain pmr1, stronger effect = lower value 0.987 | locus YGL173C, strain kem1, stronger effect = lower value 1 | locus YGL227W, strain vid30, stronger effect = lower value 0.979 | locus YGL240W, strain doc1, stronger effect = lower value 0.966 | locus YGL248W, strain PDE1, stronger effect = lower value 0.987 | locus YGL253W, strain hxk2, stronger effect = lower value 0.996 | locus YGR078C, strain PAC10, stronger effect = lower value 1.01 | locus YGR135W, strain pre9, stronger effect = lower value 0.974 | locus YGR229C, strain SMI1, stronger effect = lower value 1.01 | locus YGR252W, strain gcn5, stronger effect = lower value 1.08 | locus YHR013C, strain ard1, stronger effect = lower value 1 | locus YHR027C, strain rpn1, stronger effect = lower value 0.989 | locus YHR030C, strain SLT2, stronger effect = lower value 0.984 and 0.946 | locus YHR079C, strain IRE1 (second series), stronger effect = lower value 0.961 | locus YHR079C, strain IRE1, stronger effect = lower value 0.957 | locus YHR094C, strain hxt1, stronger effect = lower value 0.973 | locus YHR129C, strain ARP1, stronger effect = lower value 0.991 | locus YHR142W, strain chs7, stronger effect = lower value 1 | locus YHR200W, strain rpn10, stronger effect = lower value 0.973 | locus YIL066C, strain RNR3, stronger effect = lower value 0.994 | locus YIL073C, strain SPO22, stronger effect = lower value 0.952 | locus YIL125W, strain kgd1, stronger effect = lower value 0.97 | locus YIR030C, strain dcg1, stronger effect = lower value 0.976 | locus YJL092W, strain hpr5, stronger effect = lower value 0.982 | locus YJL095W, strain BCK1 (second series), stronger effect = lower value 0.987 | locus YJL095W, strain BCK1, stronger effect = lower value 0.99 and 0.992 | locus YJL115W, strain asf1, stronger effect = lower value 0.979 | locus YJL129C, strain trk1, stronger effect = lower value 0.973 | locus YJL134W, strain LCB3, stronger effect = lower value 0.985 | locus YJL154C, strain vps35, stronger effect = lower value 0.997 | locus YJL164C, strain tpk1, stronger effect = lower value 1.01 | locus YJL166W, strain qcr8, stronger effect = lower value 0.984 | locus YJL168C, strain set2, stronger effect = lower value 0.974 | locus YJL187C, strain SWE1 (second series), stronger effect = lower value 0.984 | locus YJR043C, strain POL32, stronger effect = lower value 0.976 | locus YJR066W, strain TOR1, stronger effect = lower value 0.934
